Experimental data reported in PubChem BioAssay (Tox21).
Records with an inconclusive call do not appear. Where a call stands in place of a potency, no number is given. A number with no mark means an inactive call. Calls of active or inactive are those of the source. Calls follow the shape of the dose curve; as a rule, active = well fitted inhibition curve with a large enough effect in the repeat runs; inconclusive = weak or mixed curves; inactive = no such curve, though single readings can be large or run the other way.

Each compound was assayed against Cytochrome P450 2D6 (Homo sapiens) (UniProt P10635) (assay: Cytochrome P450 Family 2 Subfamily D Member 6 (CYP2D6) small molecule antagonists: luciferase reporter qHTS assay (AID 1671196; also: nearly all actives have a fitted effect of over 50% in size)). Details: P450-Glo CYP2D6 enzyme assay, luciferin luminescence, 1 h; series mostly up to 115 µM.
Excerpt: U.S. Tox21 Program National Center for Advancing Translational Sciences [NCATS] U.S. Environmental Protection Agency [EPA] National Institutes of Environmental Health Sciences [NIEHS] National Toxicology Program [NTP] U.S. Food and Drug Administration [FDA] Tox21 Assay Overview: Cytochrome P450 (CYP) enzymes are membrane-bound hemeproteins that play a key role in metabolism of drugs and xenobiotics. Evaluation of the effect of chemicals on CYP isozymes is useful to minimize the adverse drug reactions and toxicities in drug development process. Tox21 chemicals were tested for their effect on CYP enzyme activities by using P450-Glo (TM) screening systems (Promega Corporation, Madison, WI). These systems provide a luminescent method containing proluciferin substrates and are converted to luciferin products by CYP isozymes. The luciferin products formed are detected with a luciferin detection reagent, and the amount of light produced is proportional to CYP activity. P450-Glo (TM) CYP2D6 screening system (Catalog. No. V9890) was used to detect the compounds that interfere in CYP2D6 activity.
Tox21 Assay Protocol Summary: Two ul of enzyme-substrate mix was dispensed into medium binding white/solid 1536-well plates (Greiner Bio-One North America Inc., Monroe, NC) using a BioRaptr Flying Reagent Dispenser (FRD, Beckman Coulter, Brea, CA). […] The assay plates were incubated at room temperature for 10 min. Then 2 ul of NADPH regeneration solution was added to each well of the assay plates using an FRD and incubated at room temperature for 1 h. The reaction was stopped by adding 4 ul of detection reagent using an FRD and after 20 min incubation at room temperature the luminescence signal was measured using a ViewLux plate reader (Perkin Elmer, Shelton, CT). Data were expressed as relative luminescence units.
Potency is read from the fitted curve at half-maximal effect.

Sequence of Cytochrome P450 2D6 (Homo sapiens) (P10635 whole entry, looked up): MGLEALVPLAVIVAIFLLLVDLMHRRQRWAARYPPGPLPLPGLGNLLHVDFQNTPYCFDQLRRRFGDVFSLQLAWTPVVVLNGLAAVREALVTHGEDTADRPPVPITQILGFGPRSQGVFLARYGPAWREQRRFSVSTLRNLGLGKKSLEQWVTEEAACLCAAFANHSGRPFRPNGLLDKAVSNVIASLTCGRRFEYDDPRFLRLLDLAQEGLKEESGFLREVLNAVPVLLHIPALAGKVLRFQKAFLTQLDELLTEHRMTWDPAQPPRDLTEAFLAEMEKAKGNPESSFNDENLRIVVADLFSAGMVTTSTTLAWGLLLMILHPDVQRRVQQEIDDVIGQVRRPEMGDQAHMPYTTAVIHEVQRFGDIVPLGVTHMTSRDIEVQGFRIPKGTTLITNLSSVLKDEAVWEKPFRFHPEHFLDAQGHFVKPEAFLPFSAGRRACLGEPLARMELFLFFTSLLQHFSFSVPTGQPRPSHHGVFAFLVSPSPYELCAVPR

For `OC(CCN1CCCCC1)(c1ccccc1)C1CC2C=CC1C2` (stereo not given), which Potency is on record?
Its Potency is 0.776 µM (active).

Which Potency does the source give for `CCCN1CCCC[C@H]1C(=O)Nc1c(C)cccc1C` here?
Its Potency is 4.9 µM (active).

With `Cc1sccc1Br` as the compound, how does the Potency read?
The Potency was “inactive”.

For `O=C1CCCC(=O)C1`, which Potency is on record?
Its Potency is “inactive”.

How did the Potency turn out when `FC1(F)C(F)(F)C(F)(F)C2(F)C(F)(F)C(F)(F)C(F)(F)C(F)(F)C2(F)C1(F)F` (stereo not given) was run?
The Potency was “inactive”.

With `O=c1[nH]c(=O)n([C@H]2C[C@H](O)[C@@H](CO)O2)cc1I` as the compound, how does the Potency read?
The Potency was “inactive”.

For `FC(F)OC(Cl)C(F)(F)F` (stereo not given), which Potency is on record?
Its Potency is “inactive”.

How did the Potency turn out when `C=COCC1CCC(CO)CC1` (stereo not given) was run?
Its Potency is “inactive”.

For `O=C1OC(=O)C2CCCCC12` (stereo not given), which Potency is on record?
The Potency was “inactive”.

For `O=[N+]([O-])c1ccc(F)cc1F`, which Potency is on record?
The Potency was “inactive”.

How did the Potency turn out when `NS(=O)(=O)c1cc(C(=O)O)cc(N2CCCC2)c1Oc1ccccc1` was run?
Its Potency is “inactive”.

How did the Potency turn out when `Nc1nc2c(ncn2COC(CO)CO)c(=O)[nH]1` was run?
Its Potency is “inactive”.

Which Potency does the source give for `NS(=O)(=O)c1cc(C(=O)NN2C[C@H]3[C@H]4CCC(C4)[C@H]3C2)ccc1Cl` here?
The Potency was “inactive”.

Which Potency does the source give for `NC(=O)c1cn(Cc2c(F)cccc2F)nn1` here?
Its Potency is “inactive”.

Which Potency does the source give for `COc1nc(N)nc2c1ncn2[C@@H]1O[C@H](CO)[C@@H](O)[C@@H]1O` here?
Its Potency is “inactive”.

How did the activity change, negative = inhibition turn out when `O=C(O)CN(CCOCCOCCN(CC(=O)O)CC(=O)O)CC(=O)O` was run?
Its activity change, negative = inhibition is -9.59% [at 0.435 µM].

How did the Potency turn out when `CC/C=C\CC/C=C/C(OCC)OCC` was run?
The Potency was “inactive”.

For `NC(=O)c1ccc([N+](=O)[O-])cc1`, which Potency is on record?
Its Potency is “inactive”.

For `CCCC(=O)O[C@]1(C(=O)CO)CC[C@H]2[C@@H]3CCC4=CC(=O)CC[C@]4(C)[C@H]3[C@@H](O)C[C@@]21C`, which Potency is on record?
Its Potency is “inactive”.

Which Potency does the source give for `CCC(C)C1CCCCC1=O` (stereo not given) here?
The Potency was “inactive”.

For `CCS(=O)(=O)c1ccc(OC)c(C(=O)OC)c1`, which Potency is on record?
Its Potency is “inactive”.

With `NC(CSCC(=O)O)C(=O)O` (stereo not given) as the compound, how does the Potency read?
Its Potency is “inactive”.

Which Potency does the source give for `Nc1c[n+](N2CCOCC2)no1` here?
The Potency was “inactive”.

With `N=c1nc(N2CCCCC2)cc(N)n1O` as the compound, how does the Potency read?
Its Potency is 21.9 µM (active).

How did the Potency turn out when `CN1CC(=O)NC1=N` was run?
The Potency was “inactive”.

Which Potency does the source give for `O=C1CCCN1C1CCCCC1` here?
The Potency was 35.6 µM (active).

With `CCCN(CCC)CCc1cccc2c1CC(=O)N2` as the compound, how does the Potency read?
Its Potency is 0.977 µM (active).

How did the Potency turn out when `COC(C)(C)CCCC(C)CC=O` (stereo not given) was run?
Its Potency is “inactive”.

How did the Potency turn out when `CC(=O)Nc1ccc(S(N)(=O)=O)cc1` was run?
Its Potency is “inactive”.

For `Cc1cnc(NS(=O)(=O)c2ccc(N)cc2)nc1`, which Potency is on record?
The Potency was “inactive”.

With `CC1(C)CO[C@@H](CC(=O)O)CN1` as the compound, how does the Potency read?
The Potency was “inactive”.

For `CN1N=C(C(N)=O)CCC1=O`, which Potency is on record?
Its Potency is “inactive”.

With `C1CN(CCOCCN2CCOCC2)CCO1` as the compound, how does the Potency read?
The Potency was “inactive”.

Which Potency does the source give for `CC[N+](C)(C)c1cccc(O)c1` here?
The Potency was “inactive”.

How did the Potency turn out when `OCCOc1ccc(OCCO)cc1` was run?
The Potency was “inactive”.

How did the Potency turn out when `CC(=O)Nc1c(I)cc(I)c(C(=O)O)c1I` was run?
The Potency was 27.5 µM (active).

With `CCCCNC(=O)NCCCC` as the compound, how does the Potency read?
Its Potency is “inactive”.

With `C[C@H]1C[C@@H](O)CC(C)(C)C1` as the compound, how does the Potency read?
The Potency was “inactive”.

With `CCOC(=O)C(=O)OCC` as the compound, how does the Potency read?
Its Potency is 31.7 µM (active).

`N[C@H]1CN(c2c(F)cc3c(=O)c(C(=O)O)cn(C4C[C@H]4F)c3c2Cl)CC12CC2` (stereo not given in full) was tested. Which Potency did it give?
The Potency was “inactive”.
